From PubChem
Insulin prom inh – TRM-6 insulin promoter activity inhibition | TRM-6 cells (human fetal islet line), insulin promoter-eGFP reporter, imaging; reporter expression induced with tamoxifen | inhibition, % at 2 µM | 0.9% of 130,000 active | AID 1273;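 active means inhibition above the mean plus 3 SD, with well images judged a real hit on visual review, cut at about 60% in these data, passing the limit was not always enough; inconclusive means inhibition over the cutoff but images rejected on review; inactive means inhibition not above the cutoff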
bCat KO growth – beta-catenin-lacking colon tumor cell growth suppression; HCT116 beta-catenin knockout viability, CellTiter-Glo, 60 h; hits give low values; viability, % at 10 µM; 1.5% of 140,000 active; AID 818;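 active means viability at or under a set limit, the compound median less 4 SD, cut at about 6% in these data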;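 further: 0% = Hyamine 1622 control at 20 µM and 100% = untreated cell control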
ROMK mod – modulates human ROMK potassium channel activity; P48048; Tet-inducible ROMK, thallium flux fluorescence; actives lie on both sides; B-score at 10 µM; 2% of 130,000 active; AID 1918;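 active means signal ratio slope over the read window, or its plate-corrected B-score, at least 3 SD from the plate mean, either direction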;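 further: B-score of the F/F0 ratio slope over 7 to 12 s after thallium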
Lmaj promast – reduces viability of Leishmania major promastigotes; resazurin fluorescence viability; inhibition, % at 10 µM; 9% of 200,000 active; AID 1063; in the data active means inhibition above about 50%;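 further: promastigotes grown with compound for 44 hours at 28 °C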
p97 inhibitor – inhibitors of human p97 ATPase | recombinant p97 ATPase, Kinase-Glo ATP luminescence, 3 h | P55072 | AID 1481 | 0.42% of 220,000 active | inhibition, % at 8 µM; in the data active means inhibition above about 15%;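 further: 0% = DMSO vehicle and 100% = wells lacking enzyme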
Target sequence (P55072 whole entry, looked up): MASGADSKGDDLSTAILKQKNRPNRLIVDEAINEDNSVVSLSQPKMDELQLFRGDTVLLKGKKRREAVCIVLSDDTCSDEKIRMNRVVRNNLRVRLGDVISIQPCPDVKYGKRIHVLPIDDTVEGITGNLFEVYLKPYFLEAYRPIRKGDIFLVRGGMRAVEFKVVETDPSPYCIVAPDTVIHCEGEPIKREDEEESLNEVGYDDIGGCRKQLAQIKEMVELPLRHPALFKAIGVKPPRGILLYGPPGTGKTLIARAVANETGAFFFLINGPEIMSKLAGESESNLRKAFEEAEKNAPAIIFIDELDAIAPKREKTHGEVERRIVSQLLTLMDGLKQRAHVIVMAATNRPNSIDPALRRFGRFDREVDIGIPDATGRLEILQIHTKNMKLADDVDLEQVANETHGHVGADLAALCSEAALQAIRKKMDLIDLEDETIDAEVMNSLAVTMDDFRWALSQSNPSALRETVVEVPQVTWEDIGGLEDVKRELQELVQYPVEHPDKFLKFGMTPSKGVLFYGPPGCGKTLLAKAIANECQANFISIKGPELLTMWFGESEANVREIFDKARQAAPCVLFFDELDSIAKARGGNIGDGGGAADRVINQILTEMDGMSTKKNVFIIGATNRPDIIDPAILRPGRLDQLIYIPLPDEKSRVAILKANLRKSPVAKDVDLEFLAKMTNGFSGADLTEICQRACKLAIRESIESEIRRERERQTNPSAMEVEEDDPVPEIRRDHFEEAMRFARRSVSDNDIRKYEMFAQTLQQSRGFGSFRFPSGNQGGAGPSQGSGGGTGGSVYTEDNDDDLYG
HCT116 PTEN-null – growth suppressors of cells with PTEN tumor suppressor deletion; HCT116 PTEN-null viability, CellTiter-Glo, 60 h; hits give low values; viability, % at 10 µM; 1.2% of 140,000 active;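 active means viability at or below a set limit, 4 SD under the median of all tested compounds, cut at about 3.7% in these data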;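 further: PTEN knockout HCT116 line with beta catenin targeted HCT116 as companion control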
ROMK hit retest – retested hit modulating human ROMK potassium channel. ROMK thallium flux, fluorescence ratio; hits give low values. shares compounds with ROMK mod. 54% of 3,000 active. normalized thallium flux (F/F0 slope) at 10 µM;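 active means Flux at 10 µM at least 3 SD below or above vehicle control mean in one or both replicates; inconclusive means no clear call, values can overlap the other calls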
Numbers without * were called inactive; ? = inconclusive; nt = not tested or not shown. Hits are enriched below; roughly 10% of the tested compounds scored in any of these assays.

SMILES	Insulin prom inh	bCat KO growth	ROMK mod	Lmaj promast	p97 inhibitor	HCT116 PTEN-null	ROMK hit retest
O=C(O)CCCN1C(=O)/C(=C/c2cn(-c3ccccc3)nc2-c2cccs2)SC1=S	21.4	nt	-3.45*	-5.5	-3.7	nt	?
Cc1noc(C)c1CS(=O)(=O)c1ccc(Br)cc1	3.0	81.7	nt	-2.6	-4.0	90.8	0.0819
Cn1c(=O)c2c(nc(Br)n2CCCc2ccccc2)n(C)c1=O	14.3	80.6	-4.13*	2.6	1.7	79.4	0.0633*
Cn1c(SCc2nnc3n2CCCCC3)nc2ccccc21	-9.3	96.0	nt	0.5	0.6	99.0	0.0812
O=c1[nH]c2cc3c(cc2cc1CN(CCO)S(=O)(=O)c1ccccc1)OCCO3	nt	nt	-1.01	nt	2.2	nt	nt
CCC(CC)C(=O)Nc1c2cnn(-c3ccccc3)c2nc(=O)n1-c1ccccc1	nt	94.3	-4.97*	-6.6	7.4	105.0	0.0515*
CSc1nc2ccc(S(=O)(=O)N(C)C)cc2s1	-3.3	99.1	0.0025	-2.0	3.5	95.8	nt
CC(=O)NNc1cc(C)nc(N)n1	nt	nt	nt	nt	4.5	nt	nt
Cc1ccc(C(=O)N/C(=C\c2ccc(-c3ccc(Br)cc3)o2)C(=O)NCCCN(C)C)cc1	nt	nt	-3.69*	100.5*	-4.9	nt	0.0478*
COc1ccc(C(CNC(=O)c2cc3ccccc3cc2OC)N2CCCC2)cc1 (centres undefined)	-49.1	77.6	-3.1*	10.5	-9.8	76.0	0.0619*
Cc1cc(NC(=O)CCC(=O)N(CC(=O)NC2CCCC2)c2ccccc2)no1	-113.3	98.1	0.905	-3.2	0.1	100.4	nt
Cc1ccc(OCC(O)CN2CCN(c3ccccc3)CC2)cc1 (centres undefined)	nt	101.0	nt	21.8	1.0	103.8	nt
Cc1ccc(Cl)cc1N1CCN(CC(=O)Nc2ccc(CN3CCCCC3)cc2)CC1	60.0	49.7	-4.64*	98.5*	-6.9	53.3	0.0541*
O=c1cc2c(nn1Cc1cccc([N+](=O)[O-])c1)-c1ccccc1CC2	nt	nt	-8.35*	21.6	-1.4	nt	0.053*
COc1ccc(Cc2noc(CN(C)CC3(N4CCOCC4)CCCCC3)n2)cc1OC	nt	nt	0.19	0.8	1.7	nt	nt
Cc1ccc2nc(SCc3nc4c(cnn4-c4ccccc4)c(=O)[nH]3)[nH]c2c1	nt	38.5	1.74	10.2	-0.8	37.7	nt
CCOC(=O)c1c(C)n(C)c2ccc(OC)c(NC(=O)CN3CCN(Cc4ccccc4)CC3)c12	nt	104.8	-3.25*	4.8	-1.7	100.8	0.0675*
CC(C)CC(C(=O)N1CCc2ccccc2C1)N1C(=O)c2ccccc2C1=O (centres undefined)	-26.1	77.1	-3.47*	26.3	-10.0	88.0	0.0568*
CC(=O)c1cccc(NC(=O)Cc2cccs2)c1	29.8	102.3	nt	-4.5	-0.1	101.1	nt
O=c1[nH]c(CSc2nc3ccccc3[nH]2)nc2c1cnn2-c1ccccc1	10.8	44.7	-3.44*	69.3*	7.2	49.7	0.0529*
CCOC(=O)C1(CCOc2ccccc2)CCN(Cc2ccc(C)o2)CC1	0.0	nt	-4.51*	73.5*	-0.3	nt	0.0674*
COc1ccccc1NC(=O)CN1CCN(c2ccccc2)CC1	nt	nt	1.1	-0.4	-1.1	nt	nt
O=C(COc1cc(Cl)c(Cl)cc1Cl)Nc1ccc([N+](=O)[O-])cc1Cl	nt	nt	nt	nt	3.0	nt	nt
CC(C)C(=O)NS(=O)(=O)c1ccc(NS(C)(=O)=O)cc1	nt	nt	nt	nt	3.8	nt	nt
O=C(O)/C=C/c1ccc(OCc2cccc(F)c2)cc1	20.0	nt	-0.66	-4.9	3.5	nt	nt
SMILES	Insulin prom inh	bCat KO growth	ROMK mod	Lmaj promast	p97 inhibitor	HCT116 PTEN-null	ROMK hit retest
COc1ccc(Sc2cc(C(F)(F)F)nc(-c3ccccn3)n2)cc1	33.3	58.7	nt	12.6	-1.2	58.8	nt
Cc1c(-c2cccs2)[n+](=O)c2c(n1[O-])CCCCC2	nt	95.8	-0.531	-2.3	-2.4	104.3	nt
O=C(O)C1CC=CCC1C(=O)c1ccccc1 (centres undefined)	65.6*	98.5	3.41*	-2.2	4.1	104.4	0.0811
CCN1C(=O)/C(=C/C=C2/CCCN2C)OC1=S	nt	nt	-4.89*	-4.8	4.3	nt	0.0639*
CC(=O)c1sc2nsc(SCCN3CCCCC3)c2c1N	nt	nt	nt	nt	0.4	nt	0.0531*
Cn1c(-[n+]2c(-c3ccccc3)cc(-c3ccccc3)cc2-c2ccccc2)nc2cc([N+](=O)[O-])ccc21	nt	34.9	nt	42.4	-5.9	29.0	0.0603*
Cc1ccc(N2NC(=O)/C(=C\c3cc4c(cc3[N+](=O)[O-])OCO4)C2=O)cc1C	44.8	39.1	-4.93*	20.1	3.5	43.7	0.0481*
Cc1ccc(/C=C2\SC(=S)N(CCC(=O)NNS(=O)(=O)c3ccccc3)C2=O)cc1	nt	nt	nt	nt	2.6	nt	nt
Cc1n[nH]c(C)c1Cc1c(F)cccc1Cl	nt	nt	-0.91	nt	-0.9	nt	nt
Cc1cc(N2CCOCC2)ccc1/C=C1\NC(=O)N(CC(=O)Nc2ccc(F)cc2)C1=O	nt	nt	0.204	-2.2	-1.6	nt	nt
O=c1c2c(nc3c(-c4cccc5ccccc45)c[nH]n13)CCC2	-33.3	79.2	nt	-4.6	1.7	75.3	nt
O=c1nc(Nc2ccccc2)sc2ccc([N+](=O)[O-])cc12	nt	101.2	nt	-1.5	5.1	94.1	nt
CC(=O)OCC1CCCC2=C(C)C(=O)CCC21COC(C)=O (centres undefined)	41.7	95.7	0.779	-0.1	0.8	103.7	nt
O=C(CNc1ccc(Cl)cc1)c1ccc(Br)cc1	nt	nt	2.69*	39.2	1.1	nt	0.086
O=C(Cn1cc[n+](CC(=O)c2ccc(Cl)cc2Cl)c1)c1ccc(Cl)cc1Cl	nt	nt	-2.97*	nt	3.1	nt	0.0803
Cc1ccc(CNC(=O)Cn2cncn2)cc1	24.3	92.2	nt	-10.9	2.6	107.0	nt
CCN(CC)S(=O)(=O)c1ccc(NC(=O)C2c3ccccc3Oc3ccccc32)cc1	-50.0	77.9	0.734	5.2	3.5	70.3	nt
O=C(N/N=C/c1c(O)n(-c2ccccc2Cl)c(=O)c2ccccc12)c1cccnc1	nt	nt	-3.56*	-6.0	11.6	nt	0.0578*
c1csc(CNc2ncnc3sccc23)c1	30.8	nt	-2.92*	8.7	-1.8	nt	0.0663*
Cc1ccc2nc(C)cc(C(=O)OCC(=O)Nc3cccnc3Cl)c2c1	nt	nt	0.207	-3.3	4.5	nt	nt
Cc1nc([N+](=O)[O-])c(Sc2nc3ccccc3n2C)n1Cc1ccccc1	56.7	2.7*	-2.97*	96.3*	0.9	1.8*	0.0557*
N#C/C(=C/c1ccc(N2CCOCC2)o1)c1ccc(Cl)cc1	-62.8	65.5	nt	15.4	8.8	63.0	0.0514*
N#CC(C#N)=C1C=CC=CN1/C(=C\c1ccco1)C(=O)c1ccccc1	nt	1.9*	-6.04*	45.7	6.5	1.8*	0.0358*
N#C/C(=C\c1ccccc1Cl)C(=O)NC(=O)Oc1ccccc1	-71.0	96.8	-4.29*	-1.9	-4.5	102.9	0.0461*
COc1ccc(-n2c(-c3cnccn3)n[nH]c2=S)cc1	-50.0	90.7	nt	-1.1	6.5	98.2	0.0862
